FMDV inh = blocks foot and mouth disease virus; FMDV antiviral cell-based qHTS; Potency, µM (series often up to 57.9 µM), without a hit: top-dose activity change, negative = inhibition, usual class: inhibitors; actives 1.2% (n = 410,000); AID 1159524; calls by dose curve; tested in HEK293T cells; further: read-out not given here; potency means the concentration at half of the fitted maximal effect; nearly all actives have a fitted effect of over 45% in size
Marburg entry inh = Marburg virus entry inhibition; Marburg virus pseudotyped entry inhibition, cell reporter; AID 540276; Potency, µM (doses to about 37.8 µM), without a hit: at the highest dose activity change, negative = inhibition, actives largely listed as inhibitors; actives 1.8% (n = 300,000); calls by dose curve; tested in HEK293 cells; further: potency means the concentration at half of the fitted maximal effect
Lassa entry inh = Lassa virus entry inhibition; Lassa virus pseudotype entry inhibition, cell reporter; Potency, µM (highest dose often 37.9 µM), inactives show at the highest dose activity change, negative = inhibition, hits mostly inhibitors; actives 1.2% (n = 300,000); AID 540256; calls by dose curve; tested in HEK293 cells; further: potency means the concentration at half of the fitted maximal effect; nearly all actives have a fitted effect of over 50% in size
HCV inhibitor = HCV inhibition | Potency, µM (highest dose often 41.8 µM), without a hit: at the top dose activity change, negative = inhibition, most hits filed as inhibitors | actives 3.4% (n = 340,000) | Huh7.5.1 HCVcc-Cre infection, luciferase reporter, 44 h; active means well fitted inhibition curve with a large enough effect; inconclusive means small, poorly fitted or top-dose-only effect, or another doubt; inactive means no such curve, though single readings can be large or run the other way; further: potency means the concentration at half of the fitted maximal effect
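Antiviral activity was scored by luciferase reporter output from cells infected with HCVcc-Cre (~0.5 moi) in presence of compound, 44 h infection period, cells seeded 1,000/well 4 h prior.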
HCMV inh = blocks human cytomegalovirus replication; actives 4.5% (n = 410,000); activity change, negative = inhibition, % at 57.5 µM; HFF cells, HCMV-luciferase reporter, 72 h; hits give low values; in the data active means activity change below about -60%; inconclusive means no clear call, values can overlap the other calls; inactive means above about -39%
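Inhibition of viral replication was scored as loss of reporter luminescence in HFFs infected with HCMV-luciferase (MOI 1 PFU/cell) for 72 h; compounds tested at 2 doses, normalized to buffer and Salinomycin controls.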
* hit, by the source's call; ? = inconclusive; · = not tested or not shown; [ ] = dose if it differs, or a comment. Rows were chosen to be rich in hits. Some 7.9% of all compounds tested hit in one or more screens of this group. On the % scale 0 is the no-effect control and ±100 the full control effect.

SMILES	FMDV inh	Marburg entry inh	Lassa entry inh	HCV inhibitor	HCMV inh
Cc1ccc2nc(N3CCC(C(=O)N4CCC5(CC4)OCCO5)CC3)sc2c1	-15%	7.9µM*	-25%	?	2
CC1CCN(S(=O)(=O)N2CCCC(C(=O)NCc3ccc(F)cc3)C2)CC1 (stereo not given)	-18%	-6%[46.1 µM]	-16%	6%	-23
CN(C)C(=O)CSc1cnc2ccccc2n1	5%	-1%[46.1 µM]	-4%[46.1 µM]	5%	34
O=C1Cc2ccccc2Sc2cc(OCCCN3CCCCC3)ccc21	-17%	?	?	?	-33
COc1ccc(-c2csc(N(CCCN(C)C)C(=O)c3ccccc3F)n2)cc1	22%	·	·	?	-11
O=C(NCCc1ccc(Cl)cc1)c1cnc2sc(N3CCCCC3)nn2c1=O	-29%	·	?	·	10
COc1ccc(C(=O)c2sc(Nc3cccc(OC)c3)c(C(=O)Nc3cccc(C)c3C)c2N)cc1	-10%	21µM*	?	-24%	-70*
Cc1nc(NC(=O)c2cccs2)ccc1Br	1%	?	6.3µM*	?	58
CSc1nnc(CNC(=O)/C=C/c2ccccc2Cl)n1-c1ccc(F)cc1	-2%	·	·	·	·
CC(=O)Nc1ccc(NC(=O)Nc2cccc(Cl)c2)cc1	16%	·	·	-25%	25
CN1C(=O)C2CCCCN2c2ccc(C(=O)NCc3ccccc3Br)cc21 (stereo not given)	16%	·	?	·	?
COc1cc(C2Oc3ccccc3C=C2[N+](=O)[O-])cc(OC)c1OC (stereo not given)	13µM*	·	·	?	-104*
CCN(CC)C(=O)c1cccc(-c2csc(C(C)(O)c3cccc(F)c3)n2)c1 (stereo not given)	25µM*	·	·	·	?
O=C(CN1CCN(c2ccccn2)CC1)Nc1cccc(Cl)c1Cl	-18%	-31%	7.1µM*	-1%	-24
COc1ccc(CNC(=O)c2cn(Cc3ccc(S(=O)(=O)N(C)C)cc3)c(=O)s2)cc1	?	·	·	·	-81*
CC12CCC(C(=O)NCc3ccccc3)(OC1=O)C2(C)C (stereo not given)	10%	?	0%	16%	2
Cc1cccc(N(C)S(=O)(=O)c2cc3[nH]c(=O)c(=O)[nH]c3cc2C)c1	-8%	·	-9%[46.1 µM]	·	4
COc1cccc(NC(=O)Cc2cccs2)c1	30%	25%[46.1 µM]	14%	22%	-23
C=CCN(c1ccccc1Cl)S(=O)(=O)c1cccc(C(=O)NCCc2ccc(OC)cc2)c1	-28%	?	12µM*	?	-65*
O=[N+]([O-])c1cc(-c2nnc(Nc3ccccc3)c3ccccc23)ccc1N1CCOCC1	-15%	-3%	·	13µM*	-74*
CN(CC(=O)Nc1cccc(F)c1)C(=O)c1cc(-c2cccs2)nn1-c1ccccc1	?	-19%	4%	11µM*	-12
O=C(CSc1nc2ccccc2c(=O)n1-c1ccccc1F)Nc1ccc2c(c1)CCC2	-9%	?	?	?	-67*
COc1ccc(S(=O)(=O)NCC2CCCN(C(=O)c3ccco3)C2)cc1 (stereo not given)	66%	2%[46.1 µM]	-1%	6%	39
CCc1nn(C(C)C(=O)NCCN2CCCCCC2)c(=O)c2cc3occc3n12 (stereo not given)	-6%	?	-5%[46.1 µM]	?	-19
CN(C)[C@H]1CCN([C@@H]2C[S+](=O)([O-])N[C@@H]2COCc2ccccc2)C1	·	·	4%[46.1 µM]	·	·
CC(=O)OC1CC[C@]2(C#N)[C@H]3CC[C@]4(C)[C@H](C5C=CC(=O)O5)CCC4(O)C3CCC2(O)C1 (stereo not given in full)	?	·	·	2%	-93*
CCN(CC)S(=O)(=O)c1ccc2c(c1)nc(CCC(=O)O)n2CC	-2%	1%[14.2 µM]	10%	15%	-13
Oc1ccc2c(c1)c1ccccc1c1ncccc21	-24%	6%	5%	11µM*	13
CC1CCc2nn(CC(=O)Nc3cccc(C(F)(F)F)c3)c(=O)cc2C1 (stereo not given)	-22%	·	-11%[46.1 µM]	·	-17

Compound activity deposited in PubChem BioAssay by National Center for Advancing Translational Sciences (NCATS).
